In the supplement of paper PMC13380429:

System: Vero E6 infected with SARS-CoV-2
Assay: inhibition of SARS-CoV-2 cytopathic effect; higher = more antiviral protection, active = above 15
Conditions: 48 h

Measured: inhibition of SARS-CoV-2 cytopathic effect

Cn1cnc([N+](=O)[O-])c1Sc1ncnc2[nH]cnc12 [azathioprine]
inactive: 1 nM -3.67% | 8.33 nM 2.21% | 100 nM 2.74% | 833.33 nM 3.46% | 10000 nM -3.46%

COc1ccc(C(C)(C)C)cc1CN[C@H]1C2CCN(CC2)[C@H]1C(c1ccccc1)c1ccccc1 [maropitant]
inactive: 1 nM 2.55% | 8.33 nM 0.73% | 100 nM -1.99% | 833.33 nM -1.66% | 10000 nM 12.5%

OC[C@H]1NCC[C@@H](O)[C@@H]1O [fagomine]
inactive: 1 nM -1.09% | 8.33 nM 1.34% | 100 nM 1.02% | 833.33 nM 2.42% | 10000 nM 0.75%

Fc1ccc(C(c2ccccc2)(c2ccccc2F)n2ccnc2)cc1 (stereo not given) [flutrimazole]
inactive: 1 nM -1.84% | 8.33 nM -3.27% | 100 nM -4.23% | 833.33 nM -1.83% | 10000 nM -1.07%

CCC1=C[C@@H]2CN(C1)Cc1c([nH]c3ccccc13)[C@@](C(=O)OC)(c1cc3c(cc1OC)N(C)[C@H]1[C@@](O)(C(=O)OC)[C@H](OC(C)=O)[C@]4(CC)C=CCN5CC[C@]31[C@@H]54)C2 [vinorelbine]
inactive: 1 nM -1.63% | 8.33 nM -1.57% | 100 nM -1.35% | 833.33 nM -2.48% | 10000 nM -3.81%

CCc1cc(/C(C)=N/OCc2ccc(C3CCCCC3)c(C(F)(F)F)c2)ccc1CN1CC(C(=O)O)C1 [siponimod]
inactive: 1 nM -0.21% | 8.33 nM -1.67% | 100 nM -0.01% | 833.33 nM -0.18% | 10000 nM 1.37%

Oc1c(I)cc(I)c2cccnc12 [iodoquinol]
inactive: 1 nM -0.28% | 8.33 nM 2.09% | 100 nM -1.12% | 833.33 nM 1.46% | 10000 nM 0.59%

CC(C)=CCC[C@](C)(O)[C@@H]1CC=C(C)CC1 [levomenol]
inactive: 1 nM 0.81% | 8.33 nM 4.97% | 100 nM 5.57% | 833.33 nM 3.97% | 10000 nM 0.76%

CC(=O)CC(c1ccccc1)c1c(O)c2ccccc2oc1=O (stereo not given) [warfarin]
inactive: 1 nM -10.1% | 8.33 nM -9.65% | 100 nM -9.92% | 833.33 nM -10.1% | 10000 nM -14.2%

COc1cc(SC)ccc1C(=O)N1CCC(Cc2ccccc2)CC1
inactive: 1 nM 4.96% | 8.33 nM 7.9% | 100 nM 8.76% | 833.33 nM 9.01% | 10000 nM 7.35%

NC1CCN(c2c(F)cc3c(=O)c(C(=O)O)cn(C4CC4)c3c2Cl)C1 (stereo not given) [clinafloxacin]
inactive: 1 nM 2.47% | 8.33 nM 0.61% | 100 nM -1% | 833.33 nM -0.8% | 10000 nM 0.5%

Nc1nc(-c2ccc(Cl)c(Cl)c2)c(-c2ccncc2)s1
inactive: 1 nM -1.24% | 8.33 nM 1.18% | 100 nM -2.7% | 833.33 nM -2.03% | 10000 nM -0.28%

CCCCCCCCCCCCCCCC[N+](C)(C)CCN(Cc1ccc(OC)cc1)c1ncccn1 [thonzonium]
inactive: 1 nM -1.08% | 8.33 nM -1.07% | 100 nM 3.19% | 833.33 nM -1.67% | 10000 nM -15.8%

O=C(Nc1ccc(Oc2ccc(Cl)cn2)c(Cl)c1)c1ccccn1
inactive: 1 nM 0.81% | 8.33 nM -0.54% | 100 nM 1.75% | 833.33 nM -3.64% | 10000 nM 0.26%

CN1CC(=O)N=C1NC(=O)Nc1cccc(Cl)c1 [fenobam]
inactive: 1 nM 0.79% | 8.33 nM 2.12% | 100 nM 0.63% | 833.33 nM 1.08% | 10000 nM -0.64%

CN(C)CCN(C)CCc1ccc(Cl)c(Cl)c1
inactive: 1 nM -3% | 8.33 nM -0.98% | 100 nM 1.41% | 833.33 nM -3.83% | 10000 nM -3.28%

OC[C@H]1OC(O)[C@H](O)[C@@H](O)[C@@H]1O (stereo not given in full) [dextrose]
inactive: 1 nM 0.5% | 8.33 nM -0.54% | 100 nM 0.12% | 833.33 nM -9.41% | 10000 nM -1.07%

COc1cc(O)c(C(=O)c2ccccc2)cc1S(=O)(=O)O [sulisobenzone]
inactive: 1 nM 1.82% | 8.33 nM 1.76% | 100 nM -0.05% | 833.33 nM -2.93% | 10000 nM 1.98%

Nc1ncnc2c1ncn2CCOCP(=O)(O)O [adefovir]
inactive: 1 nM 6.28% | 8.33 nM 4.07% | 100 nM 2.27% | 833.33 nM 0.75% | 10000 nM 2.85%

COCCOc1ccc2c(c1)ncn2-c1ccc2cccc(N3CCC(N)CC3)c2n1
inactive: 1 nM -0.92% | 8.33 nM 2.04% | 100 nM 0.64% | 833.33 nM 1.12% | 10000 nM -2.22%
